± gives the standard deviation of the averaged measurements. The full ranking holds about 25,000 sequences; the median of “ln(normalized median fluorescence intensity)” is about 8.6, and the highest 2% start at about 10. Shown is part of a subset that was picked to be rich in the highest values.
Tested on: PfAP2-EXP AP2 domain (GST-tagged)
Test: gcPBM binding intensity (ln(normalized median fluorescence intensity)); higher = stronger DNA binding
Procedure, shortened: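 An Agilent 4 × 180k array carrying primer-extended double-stranded 36-bp intergenic genomic probes and negative controls received GST-tagged P. falciparum DNA-binding domains expressed in E. coli, about 25 μg on average, for 1 h. The binding buffer contained 1× PBS, 1% milk, 0.2 mg/ml BSA, 0.5% salmon testes DNA and 0.03% Triton X-100. Binding intensity is the top Masliner-normalised natural-log median intensity across replicate spots of either probe orientation, read after Alexa488 anti-GST antibody staining and a 488 nm scan.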

| Sequence | gcPBM binding intensity (ln) |
| --- | --- |
| ATATTGTTATATGTTTGTACATATTTTTTATATTTT [XGTACX_site6834] | 8.93 ± 0.91 |
| AATGTATATATGTAATGTACATATGTAATGTATATA [XGTACX_site6509] | 8.62 ± 0.46 |
| TATATATACATACATACACACATATATATATATATT [CACACA_site4110] | 8.71 ± 0.4 |
| TAATTGTACACATGCACACACAAATATTATAGATGT [CACACA_site6528] | 8.99 ± 0.37 |
| AAAGTGGCCATATATTTTTTTTTTTTTTTCCTTATT [CACACA_negctrl_site485] | 8.11 ± 0.53 |
| AAAAAAAAAAAAAAAAGTACAAAAAGGAGAAAGATA [XGTACX_site7862] | 8.9 ± 0.47 |
| TGGTAAATTTACCGTTGTACATTCATTTATAACATT [XGTACX_site8910] | 8.68 ± 0.42 |
| TATAAATAAAAACACACACACATATATATATATATA [CACACA_site2319] | 10.1 ± 0.32 |
| ATTTTTTTCTTTTCTTTTTTCTTTTTTTTTTTTGGT [CACACA_negctrl_site1146] | 8.35 ± 0.61 |
| CTATTATAATATTTTACACACCATGTAAGATATATA [CACACA_site7492] | 8.46 ± 0.35 |
| TTTAATTTTCCCTTCACACATAATATATATCTGTAT [CACACA_site5370] | 8.7 ± 0.43 |
| AAAAAAAAAAAAAACACACACACACCCACATATACA [CACACA_site2663] | 8.53 ± 0.2 |
| AATATATATATATATACACACACACCGATATATATA [CACACA_site8158] | 8.79 ± 0.33 |
| CCAATACATAGAAACTGTACATTATGCATTATACAC [XGTACX_site3531] | 8.79 ± 0.28 |
| ATTTTTTATTGTTATAAAAAAAAAATTAAACAATTA [CACACA_negctrl_site1077] | 8.19 ± 0.46 |
| ATATATATATATATATGTACATATATTTTTATTTAT [XGTACX_site3508] | 10.3 ± 0.26 |
| ATATATATATATATATGTACATATATATTGTTGATC [XGTACX_site8893] | 10.1 ± 0.26 |
| TTTTTAATAATCTCTCAAAATGTTCTTATATTTTAC [CACACA_negctrl_site1691] | 8.11 ± 0.26 |
| AAAATATATATGTATGTTTATATGTTTATATATATT [XGTACX_negctrl_site337] | 8.18 ± 0.49 |
| AAAAAAAAAAAAATTGCATGTAAATGAAATAATAAA [TGCATGCA_site116] | 8.89 ± 0.2 |
| ATATAATAATAAGGCACACAAATTAAAATATAAAAA [CACACA_site3710] | 8.79 ± 0.35 |
| CACAAAAAGAAACACACACACATATATATATATATA [CACACA_site999] | 10.2 ± 0.22 |

| Sequence | gcPBM binding intensity (ln) |
| --- | --- |
| TAATAAAAAAAGTGCACACACATAATATATATATAT [CACACA_site3340] | 9.74 ± 0.28 |
| ATGTAAATACATATATGTACACAAATATATATATAT [XGTACX_site3537] | 9.8 ± 0.35 |
| TTTTTTAAAAATATTATCATCGTAACAAGAAATCGA [CACACA_negctrl_site1111] | 8.45 ± 0.4 |
| AATGATACACATATATGTACATATATATATATATAT [XGTACX_site5391] | 10 ± 0.58 |
| ATATTTATGACCGTACGTACCTAACAATACAATCAA [XGTACX_site4511] | 8.67 ± 0.099 |
| ATTTTGTATATATTTTGTACATATTTTGTATATATT [XGTACX_site885] | 8.68 ± 0.3 |
| AAAATAATGTATATATGTACATATAAATATATATAT [XGTACX_site8081] | 9.32 |
| ATATATATATATATATGTACTTATTTATTTATATTA [XGTACX_site4646] | 10.3 ± 0.39 |
| TTCTTCTGTTTTATTACACACCATTTTGTGTATACA [CACACA_site7059] | 8.96 ± 0.35 |
| TACAAAAAAATAAAAAAAATTAAATAAATAAATATA [CACACA_negctrl_site45] | 8.17 ± 0.37 |
| TTTCTTTCTTCACATATATATATATATATATTTATA [TGCATGCA_negctrl_site341] | 8.83 ± 0.3 |
| TATATATTATATATATGTACATATTGTTGTGTATAT [XGTACX_site767] | 8.63 ± 0.29 |
| TGAATTTACAAAATCATGCACTTAATTACAGAATAA | 8.38 ± 0.26 |
| CCTACAATTCGTAATACACACACATATATATATATA [CACACA_site9251] | 10.2 ± 0.16 |
| ATTTTTGTTATTACATGTACCCATAATTATTATTAA [XGTACX_site3558] | 9.22 ± 0.44 |
| AAACTTTTTTTAAAAACACACATATATATTTATATA [CACACA_site4092] | 8.36 ± 0.41 |
| TATAATAAATCGAACTGTACATATATATATATATAT [XGTACX_site7097] | 10.2 ± 0.33 |
| CGTATGTGCGGACATGCATGCAATATACAAGAAAAA [TGCATGCA_site145] | 10.2 ± 0.28 |
| AAAATATATAAACGCACATATATTTATGTATATATA [CACACA_negctrl_site163] | 8.64 ± 0.49 |
| ATATATATATATTTATGTACATATTATTTATTCTTT [XGTACX_site6567] | 9.94 ± 0.17 |
| TATATTTACTTATGAAGTACATATATATATATATAT [XGTACX_site5069] | 10.3 ± 0.21 |
| AAATTTTAATTAGGAACACACATATATATATATATA [CACACA_site5673] | 10.2 ± 0.24 |

| Sequence | gcPBM binding intensity (ln) |
| --- | --- |
| TATTATATGTATTGCACACCTTCAACAACTACTTCT [CACACA_site655] | 9.03 ± 0.14 |
| GTTATACTCATATATACACACATATGTAAATATATA [CACACA_site5764] | 8.94 ± 0.58 |
| TCTTGTCTACCTTGTATTTAATATTTACATATATAA [TGCATGCA_negctrl_site320] | 8.95 ± 0.4 |
| TTAATATAGATATAACCACACACATACATCTAATTC [CACACA_site8519] | 8.65 ± 0.46 |
| AACTATAATTAAAGGATGCACTTGAAGGCATTTCAA [GTGCAC_site9689] | 8.34 ± 0.35 |
| ATATATATATAGTGCACACATATAAAATATATATAA [CACACA_site2745] | 9.9 ± 0.071 |
| TTGTTTAACTTGTTAAATATAATGTATCTGTGGATA [GTGCAC_negctrl_site108] | 8.12 ± 0.4 |
| TATATAAATATAATATGTACATATAATATGTATATA [XGTACX_site8120] | 8.36 ± 0.26 |
| TACATATATAAAAAAACACACACATATATATATATA [CACACA_site8315] | 10.1 ± 0.46 |
| AAAAAATACATCAAAAGAAACATATATATATATATA [GTGCAC_negctrl_site719] | 10.2 ± 0.67 |
| TATATATATATATACACACACACACCCCAAAGCGTA [CACACA_site64] | 10.4 ± 0.15 |
| TATAAGTTTATATATACACACATATATATATATATA [CACACA_site3274] | 10.2 ± 0.34 |
| TTATTTTTCAATGAAAAGGATTATATATATATATAT [CACACA_negctrl_site757] | 10.2 ± 0.13 |
| CACAGACACGGACACACACACATATATAATATATAT [CACACA_site4495] | 8.84 ± 0.33 |
| TAAGTTTTGTTCTTTTGTACATATAAGTATAGATCG [XGTACX_site4735] | 8.48 ± 0.33 |
| TCTTATCATTTTAAATCACACACATATATATATATA [CACACA_site8925] | 10.2 ± 0.16 |
| AATACCCAAGGACACACACACACATATATATATATA [CACACA_site8345] | 10.2 ± 0.26 |
| GTAAGAAACAGACACACACACATATAAATATAAATA [CACACA_site6515] | 8.77 ± 0.64 |
| CAAAATAAAAAATTCACACACATATATATATATATA [CACACA_site2088] | 10.2 ± 0.38 |
| ATATATATATATGTATGTACACATATTTTTTAACTT [XGTACX_site431] | 10.42 ± 0.042 |
| TATATATATATATATATACACACTATATAATTCAAA [CACACA_site1023] | 10.2 ± 0.44 |
| ACAAAAGGGGAATACACACACATATATAAATAAATA [CACACA_site7111] | 8.73 ± 0.45 |

| Sequence | gcPBM binding intensity (ln) |
| --- | --- |
| TATATATATATAGATGCATGCAATTACATATAACAA [TGCATGCA_site118] | 10.2 ± 0.23 |
| TTTATATTTAAATGCATGCACTTTCTATTTTTTTTT [GTGCAC_site9959] | 10 ± 0.33 |
| TATAAAAATAAAAAAAGTACACATAAAAATATATAT [XGTACX_site5189] | 8.77 ± 0.33 |
| CATACCTTTTAATGTACACACATTTCTTTTTTGTTA [CACACA_site892] | 8.88 ± 0.28 |
| TAATGAAAAAATAAAAGAATAAATAAATAAATAAAT [TGCATGCA_negctrl_site130] | 8.77 ± 0.3 |
| TGAAAAATGTAATGCTCACACATATATATATATATA [CACACA_site5213] | 10.2 ± 0.32 |
| ATGGTCTGTTAAAGATGTACTTTTTAAAAATAAACG [XGTACX_site2583] | 8.48 ± 0.25 |
| TATATATATATATACACATGCAAAAATTTTTAATTT [TGCATGCA_site82] | 10.2 ± 0.35 |
| ACATGAATTTATATGTGTACTAACTATATTCTTAAA [XGTACX_site5966] | 8.27 ± 0.25 |
| AGAAAAAAGAGGGATACACACAAACATATATTTATA [CACACA_site7122] | 8.81 ± 0.29 |
| CATATAAAAAGACACACACACACATATATATATATA [CACACA_site940] | 10.3 ± 0.18 |
| TATATACATAAACACACACACACATATATATATATA [CACACA_site8707] | 10.2 ± 0.29 |
| TAATATACATATATATGTACATATATATATATATAT [XGTACX_site2684] | 9.93 ± 0.35 |
| CCTAAAGTGTAAAATTCACACACATATATATATATA [CACACA_site8385] | 10.2 ± 0.44 |
| TAATAAAATGTACACGCATGCAATAGAATATAAAGT [TGCATGCA_site905] | 10.3 ± 0.79 |
| TATATCTGTATCATTACACACATGTATACTTATTTG [CACACA_site6134] | 8.74 ± 0.43 |
| AAAAAAAAAAAAAAAAATATATTTATGAAATAAAAA [TGCATGCA_negctrl_site262] | 8.405 ± 0.078 |
| TCTATTAATGAATATACACACATTATATATATATAT [CACACA_site5410] | 10 ± 0.49 |
| CTGAATGTATATATTTGTACATATATATATATATAT [XGTACX_site5557] | 10.4 ± 0.22 |
| ATGTATGTATATACTTGTACATATTCATATTAGTAT [XGTACX_site1118] | 8.45 ± 0.35 |
| ATATATATATAATGTAGTACTATTTAATAATAAGCC [XGTACX_site1263] | 9.775 ± 0.078 |
| TGCATATACTCAAGCACACATATATATATATATATA [CACACA_site4733] | 10.2 ± 0.33 |

— the supplement of paper PMC11417369
